Data on nine compounds can be found in PubChem BioAssay (NCI).

About 83,000 compounds went through this panel and 20% of them were active in at least one assay; those are over-represented in the sample as a whole.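 Cells were grown in 96-well plates and exposed to the test compound at a single concentration for 48 hours; results are reported as percent growth, with values below 10 considered active.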 A number with no mark means an inactive call. Calls of active or inactive are those of the source.

Test systems include NCI-H23 lung; NCI-H226 lung; NCI-H322M lung; HOP-62 NSCLC; NCI-H460 lung; HOP-92 NSCLC; NCI-H522 lung; A549/ATCC NSCLC; 786-0 renal; COLO 205 colon; DU-145 prostate; K-562 leukemia; MDA-MB-231 breast; RXF 393 renal; SF-295 CNS; SF-539 CNS; UACC-257 melanoma; M14 melanoma; MALME-3M melanoma; SF-268 CNS.
What all share (assay): NCI-60 one-dose screen, 48 h (100 = growth as untreated, 0 = no growth, -100 = all killed)
Common to all, as to conditions: 10 µM unless noted

Regarding `CCN(CC)CCNc1c(C)cc(CO)c(Cl)c1C`, the growth in the assay on NCI-H23 lung is 102%; with NCI-H226 lung it was -23.6% (active); in the assay with NCI-H322M lung, 110%; in the assay on HOP-62 NSCLC, 113%; in the assay on NCI-H460 lung, 98.9%; in the assay on HOP-92 NSCLC it was 109%. Also, the growth with NCI-H522 lung was 104%; with A549/ATCC NSCLC, 84.5%; with 786-0 renal it was 103%; in the assay with COLO 205 colon it was 85.2%; in the assay on DU-145 prostate it was 120%; in the assay on K-562 leukemia, 115%. For the same compound, the growth in the assay with MDA-MB-231 breast was 104%; in the assay with RXF 393 renal it was 119%; in the assay with SF-295 CNS, 104%; in the assay with SF-539 CNS it was 103%; in the assay with UACC-257 melanoma, 96.7%; with M14 melanoma, 110%.
`CCCCCNCCCCCNc1cc(OC)cc2cccnc12`: the growth in the assay with NCI-H23 lung was 90.7%; in the assay with NCI-H226 lung, 94%; with NCI-H322M lung, 89.4%; in the assay on HOP-62 NSCLC, 79.1%; in the assay on NCI-H460 lung it was 95.9%; in the assay on HOP-92 NSCLC it was 9.38% (active). In addition, the growth is 89.6% in the assay on NCI-H522 lung; 96.1% with A549/ATCC NSCLC; 83.1% in the assay with 786-0 renal; 63.6% in the assay on COLO 205 colon; 104% in the assay with DU-145 prostate; 60.2% with MALME-3M melanoma. The growth with MDA-MB-231 breast was 88.8%; in the assay on RXF 393 renal, 68.3%; in the assay with SF-268 CNS it was 95.6%; in the assay on SF-539 CNS, 87.8%; in the assay on UACC-257 melanoma, 101%; in the assay on M14 melanoma, 87.3%.
As to `COc1ccc(/C(=C\c2ccc3c(c2)OCO3)C(=O)Nc2nc3ccc(F)cc3s2)cc1OC`, the growth is 93.2% with NCI-H23 lung; 87.1% in the assay with NCI-H226 lung; 87.3% in the assay on NCI-H322M lung; 92.8% in the assay on HOP-62 NSCLC; 105% in the assay on NCI-H460 lung; 93.6% in the assay on HOP-92 NSCLC. The growth in the assay on NCI-H522 lung is 94.2%; in the assay on A549/ATCC NSCLC it was 99.7%; with 786-0 renal, 92.1%; in the assay on COLO 205 colon it was 106%; in the assay with DU-145 prostate it was 98.2%; in the assay with K-562 leukemia, 101%. The growth in the assay on MDA-MB-231 breast was 109%; with RXF 393 renal, 111%; in the assay on SF-268 CNS, 98.5%; in the assay with SF-539 CNS, 96.3%; with UACC-257 melanoma it was 112%; with M14 melanoma, 94.3%.
Consider `CCCCCCCCCCC(C(O)c1ccccc1)N1CCCCC1` (stereo not given), for which the growth with NCI-H23 lung was 49.6%; in the assay on NCI-H226 lung it was 33.6%; in the assay with NCI-H322M lung it was 45.8%; in the assay on HOP-62 NSCLC, -75.3% (active); in the assay with NCI-H460 lung it was -74.5% (active); with HOP-92 NSCLC, -14.8% (active). Besides, the growth with NCI-H522 lung is 18%; in the assay on A549/ATCC NSCLC, 47.3%; with 786-0 renal it was 29%; in the assay with COLO 205 colon it was -76.3% (active); in the assay on DU-145 prostate, 64.5%; with K-562 leukemia, 3.31% (active). Also, the growth in the assay with MDA-MB-231 breast is 9.66% (active); in the assay with RXF 393 renal it was -22.3% (active); in the assay with SF-268 CNS, 68.4%; in the assay with SF-539 CNS, 27.3%; in the assay with UACC-257 melanoma, -1.19% (active); in the assay on M14 melanoma it was -63.8% (active).
On to `CN(C)c1ccc(C(c2ccccc2)c2ccc(N(C)C)cc2)cc1`, for which the growth is 79.1% in the assay on NCI-H23 lung; 95.2% with NCI-H226 lung; 128% in the assay with NCI-H322M lung; 104% in the assay on HOP-62 NSCLC; 99% in the assay on NCI-H460 lung; 63.4% in the assay on HOP-92 NSCLC. Also, the growth in the assay with NCI-H522 lung was 88.3%; in the assay with A549/ATCC NSCLC it was 91.8%; with 786-0 renal, 97.5%; in the assay on COLO 205 colon it was 111%; in the assay on DU-145 prostate it was 101%; in the assay with K-562 leukemia, 73.4%. The growth with MDA-MB-231 breast is 98.5%; in the assay with RXF 393 renal, 107%; in the assay with SF-268 CNS, 89.9%; in the assay on SF-539 CNS it was 112%; in the assay with UACC-257 melanoma it was 98.1%; with M14 melanoma, 93%.
As for `CCc1ccc2c(c1)N(CCO)C1=C(C(=O)OC1)C2c1cccc(Cl)c1` (stereo not given), the growth in the assay with NCI-H23 lung is 38.8%; in the assay with NCI-H226 lung, 32.4%; with NCI-H322M lung, 39.4%; in the assay with HOP-62 NSCLC it was 31.7%; with NCI-H460 lung, 10.8%; in the assay with HOP-92 NSCLC, 93.4%. For the same compound, the growth in the assay with NCI-H522 lung is -22% (active); with A549/ATCC NSCLC, 26.6%; in the assay on 786-0 renal, 32.8%; with COLO 205 colon, 2.49% (active); with DU-145 prostate it was 11.3%; in the assay on K-562 leukemia it was 13.3%. Besides, the growth with MDA-MB-231 breast was 30.8%; in the assay on RXF 393 renal, 10.1%; with SF-268 CNS, 44.9%; in the assay with SF-295 CNS, -15.6% (active); in the assay with SF-539 CNS it was -12.6% (active); in the assay on UACC-257 melanoma it was 62.2%. The growth in the assay with M14 melanoma was 4.38% (active).
On to `O=C(Cc1ccc(Nc2ccnc(C(F)(F)F)c2)cc1)N/N=C/c1ccccc1O`, for which the growth was 37.7% with NCI-H23 lung; 51.4% with NCI-H226 lung; 32% in the assay on NCI-H322M lung; -9.42% (active) in the assay on HOP-62 NSCLC; 3.37% (active) in the assay on NCI-H460 lung; 75.8% with HOP-92 NSCLC. For the same compound, the growth is 22.5% in the assay with NCI-H522 lung; 36.2% in the assay on A549/ATCC NSCLC; 6.73% (active) in the assay with 786-0 renal; 14% with COLO 205 colon; 39.3% in the assay with DU-145 prostate; 38.8% in the assay on MALME-3M melanoma. The growth with MDA-MB-231 breast is 27.9%; in the assay on RXF 393 renal, 49%; in the assay with SF-268 CNS, 28.6%; in the assay with SF-295 CNS, 30%; with SF-539 CNS, 24.1%; in the assay with UACC-257 melanoma, 34.7%. For the same compound, the growth in the assay with M14 melanoma is 8.64% (active).
For the compound `O=C(Nc1ccc(Br)cc1)Nc1ccccc1Cl`, the growth with NCI-H23 lung is 63.2%; in the assay on NCI-H226 lung, 80%; with NCI-H322M lung, 119%; in the assay with HOP-62 NSCLC it was 92.7%; in the assay on NCI-H460 lung, 93.3%; with HOP-92 NSCLC, 90.5%. Moreover, the growth was 56.8% in the assay with NCI-H522 lung; 82.5% with A549/ATCC NSCLC; 83.4% in the assay with 786-0 renal; 106% with COLO 205 colon; 91.1% in the assay with DU-145 prostate; 84.5% with K-562 leukemia. For the same compound, the growth is 72.5% in the assay with MDA-MB-231 breast; 83% with RXF 393 renal; 93.8% with SF-268 CNS; 89.3% in the assay on SF-539 CNS; 88% in the assay with UACC-257 melanoma; 89.2% with M14 melanoma.
Consider `O=C1OCC2=C1C(c1ccc(Cl)c(Cl)c1)c1cc3c(cc1N2CCO)CCC3` (stereo not given), for which the growth in the assay with NCI-H23 lung is 31.5%; in the assay with NCI-H226 lung it was 24%; in the assay on NCI-H322M lung it was 42%; with HOP-62 NSCLC, 38.9%; with NCI-H460 lung it was 5.49% (active); in the assay with HOP-92 NSCLC, 82%. Further, the growth is -14.8% (active) with NCI-H522 lung; 21.6% in the assay with A549/ATCC NSCLC; 27.5% with 786-0 renal; 6.1% (active) with COLO 205 colon; 7.85% (active) with DU-145 prostate; 19.7% in the assay with K-562 leukemia. Further, the growth with MDA-MB-231 breast was 8.3% (active); with RXF 393 renal, 21%; in the assay on SF-268 CNS it was 44.3%; with SF-295 CNS, -9.42% (active); in the assay with SF-539 CNS it was -10.2% (active); in the assay on UACC-257 melanoma, 60.2%. For the same compound, the growth in the assay on M14 melanoma was 12.1%.
